In the supplement of paper PMC3334620:
The full ranking holds about 33,000 sequences; the median of “E-score (-0.5 to 0.5)” is about -0.0059, and the highest 2% start at about 0.26. The sample holds the highest values, similar sequences and a random draw of the others, so the mix is not that of the screen.

target: T1, Cin5 (UniProt P40917); assay: PBM E-score (8-mer binding enrichment) (E-score (-0.5 to 0.5)); higher = stronger / more preferred TF binding; conditions: protein concentration: 100 nM; construct: GST-full length
T1 sequence: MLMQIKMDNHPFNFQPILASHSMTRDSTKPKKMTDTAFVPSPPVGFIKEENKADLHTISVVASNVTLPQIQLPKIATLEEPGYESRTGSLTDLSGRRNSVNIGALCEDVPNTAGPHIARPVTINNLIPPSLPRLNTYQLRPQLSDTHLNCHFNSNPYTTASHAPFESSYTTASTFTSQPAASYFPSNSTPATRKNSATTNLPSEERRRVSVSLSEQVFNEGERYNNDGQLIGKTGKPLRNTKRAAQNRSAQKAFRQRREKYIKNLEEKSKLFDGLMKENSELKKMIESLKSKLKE
Description: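 Universal 'all 10-mer' protein binding microarrays (Agilent AMADID 015681) probed with GST-tagged S. cerevisiae TFs (full-length or DBD) made by in vitro transcription/translation (PURExpress), about 100-200 nM. Bound TF was detected with fluorescent anti-GST. Each ungapped 8-mer (which stands for itself and its reverse complement) is scored by the PBM enrichment score (E-score), a modified Wilcoxon-Mann-Whitney statistic from -0.5 to +0.5, computed with the Universal PBM Analysis Suite. Scale: above 0.35 generally sequence-specific binding.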

Sequence | PBM E-score
ACTTTACG | 0.119
CCGGAACA | 0.145
ATCTAATC | 0.306
CAATATTA | 0.275
AGTATAAC | -0.129
ATCGTAAG | 0.159
TACAATCA | 0.152
TACTATAA | 0.333
ATGTATTG | 0.304
ACGCGCGC | 0.158
ACATGGCT | -0.0786
AAATATGA | 0.245
ACAAGTAT | 0.221
AATTTAGT | 0.284
ATATCATG | 0.0651
CAAGAAGC | 0.0478
GATATATC | 0.1
CGCCAGGA | -0.0898
ATTCGTAA | 0.304
TGATTAAA | 0.0915
GGATGGCC | -0.296
ATAACCAG | 0.0194
CGATGTAA | 0.102
AGACAATC | 0.112
CATCATAA | 0.139

Sequence | PBM E-score
ATAGAATA | 0.277
GGGCGAAA | 0.0331
AGACAGAC | 0.192
CAAAAAGG | -0.138
GTTTATTA | 0.215
CTAATCAC | 0.248
AAAACTAT | 0.2
ATTAGTAA | 0.387
ATGATCGA | 0.0882
CCTGGACG | -0.179
AAAAGGGA | -0.1
TAAAAATA | 0.152
ATATAGAT | 0.207
CTTGATTA | 0.222
AGCTATTG | 0.01
CTAAACTC | -0.0293
AACTTTTC | 0.0286
CAAGGAGG | 0.00169
ATATGAAA | 0.259
GAAAAATA | 0.158
TACTGCCA | 0.0854
AATTACAG | 0.107
ACTATGTA | 0.202
TATATATA | 0.369
TCCACTAA | 0.0246

Sequence | PBM E-score
ACCTTAGA | 0.0107
AAATGATA | 0.279
CAAGTTAC | 0.104
GTTAATAA | 0.186
AAACCAAT | 0.188
ATCCGTTA | 0.29
CTGATTAC | 0.378
ATCTCTCA | 0.216
GTTACCAA | 0.0591
GTAACCCA | 0.234
GCTTACTA | 0.388
TCAGTGGA | -0.093
AAAGAGCG | 0.0467
ATTACCTC | 0.142
CCTACCAC | -0.224
AGGAGCCG | -0.317
ATAATACC | 0.258
GTATGATA | 0.275
GTAATCCA | 0.281
GTACCATA | -0.04
ATTTTCCC | 0.0377
CTCCCTTC | -0.312
CAGGAAGA | -0.0593
ATAAGAAC | 0.31
AATTACGT | 0.278

Sequence | PBM E-score
GGAGGATA | -0.0068
CGAAGACA | -0.0454
CGATCGCC | 0.0437
ACCACGAT | 0.161
GTGGCTAA | 0.181
CTATTCCA | 0.215
TATCATAA | 0.272
ATCCTCCC | -0.103
AATGATAA | 0.227
CGGCCAAG | -0.069
CAATCTTA | 0.0906
GTTGTTAA | 0.284
ATATAAAG | 0.137
GTAAGCAC | 0.319
TAGATCGA | 0.0888
GTAGATAC | 0.0747
GTTATAGA | -0.0531
GAACAAAC | 0.226
ACAACCCG | -0.0389
ATACTTCA | 0.129
GCCGCGAA | -0.133
GTTATGCA | 0.0592
